# Hit rate of the full screen: of about 68,000 compounds, about 2,700 (4%) showed an effect of 50% or more. What follows is part of a selection rich in strong results, with near analogues and random picks from the rest.
# Tested on: Plasmodium berghei
# Assay: Screen against P. berghei liver stage (PbLuc), transformed with Luciferase, at 2uM
# Type: functional, HepG2
# Details: tested at 2 uM
row,Compound,INHIBITION
1,CN(C)CCN1CCN(C(=O)c2ccn(C)c(=O)c2)CC1,5.59%
2,CNC(=O)c1cc2c(nc1N(C)C)CCN(c1ncccn1)CC2,-31.3%
3,CCN1CCCC1CN(Cc1cc[nH]n1)CC1CCN(CCOC)CC1 (stereo not drawn),18.63%
4,CNC(=O)C1Cn2ccnc2C2(CCN(Cc3cccc(C)n3)CC2)O1 (stereo not drawn),-15.95%
5,Cc1cc(C)n(C2CCCN(C(=O)c3ccnc(N(C)C)c3)C2)n1 (stereo not drawn),3.17%
6,CCc1c(C)nc2cc(C3CCN(Cc4cccc(F)c4)C3)nn2c1O (stereo not drawn),65.74%
7,CC1=NOC(C(=O)N2CCC(O)(c3ccc4nc(C)ccc4c3)CC2)C1 (stereo not drawn),-70.57%
8,CCN1N=C(C(=O)N2CCCC(c3noc(C)n3)C2)CCC1=O (stereo not drawn),10.23%
9,CN(Cc1ccccc1-n1cccn1)c1nc(N)nc2c1CCNCC2,5.86%
10,CN(C)c1nc2c(c(N(C)C)n1)CCN(C(=O)CN1CCC(O)CC1)C2,13.99%
11,CCOC(=O)[C@]12CCCN(Cc3cccs3)C[C@H]1CN(C(C)C)C2,-10.41%
12,CCc1nccn1C1CCCN(C(=O)c2cncnc2C)C1 (stereo not drawn),4.41%
13,Cc1ccc2cc(C(=O)N3CCN(C(=O)N(C)C)CC3)ccc2n1,7.02%
14,COCC(=O)N1CCC(c2cc3ncccc3c(O)n2)CC1,19.89%
15,CN1CC2(CCN(C(=O)c3ccc(=O)n(C)c3)CC2)CC1=O,53.13%
16,COCC(c1cccc(C(F)(F)F)c1)N(C)C(=O)c1cc(C)n[nH]1 (stereo not drawn),51.21%
17,O=C(c1cccc(F)c1)N1CC[C@H]2[C@H]1CCN2CC1CCOCC1,13.04%
18,Cc1cccc(NC(=O)N2CCC3(CC(=O)N(c4ccsc4)C3)C2)c1 (stereo not drawn),1.29%
19,Cc1nc(CO[C@@H]2CN(Cc3ccsc3)[C@@H]3COC[C@@H]32)cs1,24.43%
20,COc1cc(CN2CCCCCC2c2cccs2)cc(OC)c1OC (stereo not drawn),11.24%
21,CCSc1ccccc1C(=O)N1CCC(S(=O)(=O)c2nncn2C)CC1,59.08%
22,O=C1CCC2(CCN(Cc3cscn3)CC2)CN1CC1CCCO1 (stereo not drawn),40.47%
23,COc1cccc(C(=O)N2CCCC(CNS(C)(=O)=O)C2)c1 (stereo not drawn),2.74%
24,O=C(Cc1ccco1)N1C[C@H]2CCC[C@@]2(COCC2CC2)C1,8.17%
25,CCN(CC)C(=O)c1nc2c(s1)CCN(Cc1cccc(OC)c1)CC2,1.08%
26,COc1ccccc1C(=O)N(C)Cc1nnc2ccccn12,40.82%

row,Compound,INHIBITION
1,CN(C)CCCN1CC2(CCN(C3CCCOC3)CC2)OC1=O (stereo not drawn),24.81%
2,COC(=O)c1cccn1C1CCN(CCN2C(=O)CCC2=O)CC1,31.46%
3,Cc1cc(C2CCCN2C(=O)CN2C(=O)OC(C)(C)C2=O)on1 (stereo not drawn),40.83%
4,Cc1nc(C)n(CC2CCCN(c3ccc(C#N)cn3)C2)n1 (stereo not drawn),13.24%
5,O=C(NCCS(=O)(=O)N1CCN(c2ncccn2)CC1)c1ccccc1,30.62%
6,Cn1cncc1C(=O)N1C[C@@H]2CCN(c3cnccn3)C[C@@H]2C1,5.44%
7,COCc1nc(C(=O)N2CCCC(n3ccnc3)C2)cs1 (stereo not drawn),28.54%
8,O=C(c1ccc(F)cc1)N1CCN2C[C@H](OCc3ccccn3)C[C@H]2C1,15.58%
9,O=C(O)c1nnn(Cc2cccc(C(F)(F)F)c2)c1-c1ccncc1,43.75%
10,Cc1cc(C2CCC2)nc(N2CC(n3cccn3)C2)n1,52.6%
11,CO[C@H]1CCN(Cc2cnn(C)c2)[C@@H]2CN(Cc3cccnc3)C[C@H]12,39.06%
12,Cc1nc(CNC(C)c2cccc(N3CCCC3=O)c2)cs1 (stereo not drawn),65.57%
13,O=C(c1cccc(CNCC=Cc2ccccc2)c1)N1CCCC1,4.49%
14,O=C(NCCc1ccco1)Nc1cc(C(F)(F)F)c[nH]c1=O,-6.16%
15,O=C(C1CCCCC1)N1CCC2(CCCN2CC2CC2)CC1,24.15%
16,CNC(=O)c1sccc1S(=O)(=O)NC,31.27%
17,COc1ccc2nnc(CCC(=O)Nc3nc4c(s3)CCC4)n2n1,58.29%
18,CN(Cc1ccc(F)cc1F)Cc1cc2c(cc1Br)OCCO2,45.66%
19,CC(C)=CCCN1CCN(C)C2(CCC(=O)N(C)CC2)C1 (stereo not drawn),77.56%
20,Cc1nccn1-c1ccc(=O)n(CCNC(=O)c2cccs2)n1,-47.31%
21,Cc1ccc(N2CCCC(NCc3cccc4c3OCCO4)C2)nn1 (stereo not drawn),15.13%
22,c1cnn(CC2CN(Cc3noc(C4CC4)n3)CCO2)c1 (stereo not drawn),-28.51%
23,COc1cccc(CN(C)S(=O)(=O)N2CCOCC2)c1,11.97%
24,c1cncc(COCC2CN(Cc3ccncc3)Cc3ccnn3C2)c1 (stereo not drawn),-34.65%
25,CCc1ncc(-c2cn(CCSc3ncn[nH]3)nn2)cn1,-5.87%
26,CC(C)CCOCCNC(=O)Nc1ccc(F)c(C(N)=O)c1,-24.7%

row,Compound,INHIBITION
1,COCc1ccc(C(=O)NS(=O)(=O)c2ccc3c(c2)CCC(=O)N3)cc1,24.36%
2,CC(C)c1ccc(-n2cc(O)c(C(=O)O)n2)cc1,23.16%
3,COc1ccc(OC)c(-n2nnnc2SCC2CCCCO2)c1 (stereo not drawn),-10.78%
4,COc1ccc(NC(=O)NCC(O)c2ccc(F)cc2F)c(OC)c1 (stereo not drawn),47.72%
5,Cc1ccc(S(=O)(=O)NC[C@H]2OC[C@@H](NCc3ccccc3)[C@@H]2O)cc1,75.87%
6,CNC(=O)C1(C)CCCN1Cc1cnn(C)c1C (stereo not drawn),18.15%
7,COCCc1noc(CN2CC(n3nc(C)cc3C)C2)n1,65.39%
8,O=C(Cn1cccn1)N(CCO)CCSc1ccc(Cl)cc1,-5.53%
9,Cc1ccc(NC(=O)N2CC(C(=O)NC(C)C)C3(CCOCC3)C2)cc1 (stereo not drawn),33.65%
10,O=C(NC1CCCC1)O[C@H]1COCCN(c2nc3ccccc3o2)C1,52.91%
11,c1nc(N2CCCC2)ncc1CN1CCCC(CN2CCCCC2)C1 (stereo not drawn),52.45%
12,N#Cc1cccc(S(=O)(=O)N2CCCCC2C(N)=O)c1 (stereo not drawn),70.24%
13,Cc1nc(N(C)Cc2cccc(O)c2)nc2cc(S(C)(=O)=O)ccc12,33.4%
14,CN(CC(=O)N1CC(C)(C)[C@@](C)(O)C1)Cc1ccncc1,32.07%
15,O=C(N1CCOCC1)[C@@]12CCO[C@@H]1CCN(CC1CCCC1)C2,-55.42%
16,CCOCCCC(=O)NS(=O)(=O)c1ccc(C)s1,23.64%
17,CCN(CC)C(=O)[C@@H]1C[C@@H](n2cc(-c3cccc(OC)c3)nn2)CN1,57.75%
18,Cc1nc(C)c(CN2CCOC[C@H](Oc3ccc(S(C)(=O)=O)cc3)C2)s1,-40.15%
19,CN1CCOC(CNCc2cnc(C(C)(C)C)s2)C1 (stereo not drawn),11.01%
20,CCOc1cccnc1C(=O)N1CC=C(c2ccc(O)cc2)CC1,7.46%
21,COCCC1COC2(CCN(C(=O)c3ccncc3)CC2)C1 (stereo not drawn),2.5%
22,CN(C)C(=O)COC1COC2(CCN(c3cnccn3)CC2)C1 (stereo not drawn),-16.53%
23,O=C(c1cnc(COc2ccccc2)nc1O)N1CCC(F)(F)CC1,10.91%
24,CC(C)N1CCOCC2(CCN(c3cnccn3)CC2)C1,-10.43%
25,Cn1cc(C(=O)NC[C@@H]2OC[C@H]3CN(Cc4ccco4)CC[C@H]32)cn1,-33.95%
26,CCc1nnsc1C(=O)NCCc1nnc2n1CCC2,-8.74%

row,Compound,INHIBITION
1,COCCN1C[C@H]2CCN(C(=O)c3cc(C)on3)CC[C@H]2S1(=O)=O,63.35%
2,CO[C@H]1CN(C(=O)OC(C)(C)C)CC1NCc1ccco1 (stereo partly drawn),32.73%
3,O=C(NCCCOc1cccnc1)c1cn(CCc2ccccc2)nn1,41.14%
4,COc1ncc(CN2C[C@@H]3CC[C@@](O)(c4ccc(C)cn4)[C@@H]3C2)cn1,-2.21%
5,O=C(C(c1ccc(F)cc1)N1CCCCC1)N1CCn2cncc2C1 (stereo not drawn),50.59%
6,CCc1ccc(NS(=O)(=O)C=c2[nH]c(=O)n3cccc3c2=O)cc1,-1.14%
7,COCCOc1cccc(C(=O)N2CCCC(n3ccnc3C)C2)c1 (stereo not drawn),27.55%
8,CC(CNC(=O)NCc1ccsc1)CC1(C)OCCO1 (stereo not drawn),-35.5%
9,CCS(=O)(=O)NC1CCCN(c2ccc(F)cc2C)C1=O (stereo not drawn),-13.11%
10,O=C(c1cscn1)N1CC[C@@H]2[C@@H]1CCN2c1ccccn1,36.03%
11,Cc1ccc(C)c(CC(=O)NC2CCC(N3C(=O)CCC3=O)CC2)c1 (stereo not drawn),-37.65%
12,CCCOC(C)Cn1ccc2[nH]c(=O)c(C#N)cc2c1=O (stereo not drawn),59.1%
13,Cc1cccc(NC(=O)c2ccc(-n3cncn3)nn2)n1,55.73%
14,O=S(=O)(c1ccccc1)N1C[C@@H]2COC[C@]2(CN2CCOCC2)C1,29.19%
15,O=C(NCC1CCCO1)N1CCN(Cc2ccc3c(c2)CCO3)CC1 (stereo not drawn),78.42%
16,CCc1cccc(OCC(=O)NC(C)c2nnc3n2CCC3)c1 (stereo not drawn),0.31%
17,Cn1ccnc1CN1CCN(CC(=O)NCc2ccccc2F)CC1,26.09%
18,CN1CCN(Cc2cn3c(n2)CN(C2CCOCC2)CC3)CC1,20.01%
19,O=C(CCSc1ccccc1F)NCc1cccnc1,-67.38%
20,Cc1cccc(C(=O)NCCCN2CCc3ccccc3C2)c1C,28.88%
21,CC(NC(=O)N(C)Cc1cnn(C)c1)c1nncn1C (stereo not drawn),18.63%
22,CCNC(=O)[C@@H]1C[C@H](N)CN1C1CCN(c2ccccc2OC)CC1,23.64%
23,CCn1cc(NC(=O)Nc2ccc3c(c2)OCCO3)cn1,-27.62%
24,CC1=C(C(=O)NCCc2n[nH]c3c2CCCC3)C(C)NC(=O)N1 (stereo not drawn),-18.23%
25,CC(C)c1nnc(NC(=O)CSCc2cc(=O)n3ccccc3n2)s1,1.87%
